Measured values reported in PubChem BioAssay (NCATS).
Inconclusive results are not listed. Activity calls are given as the source filed them. The call rests on the fitted dose curve; in most records, active means well fitted curve in the direction sought with a large enough effect; inconclusive means small, poorly fitted or top-dose-only effect, or another doubt; inactive means no such curve, though single readings can be large; an effect the other way counts as inactive or inconclusive.

Key:
CRL-7250 = normal cell line; assay: Cytotoxic Profiling of Annotated Libraries Using Quantitative High-Throughput Screening (AID 1296008); conditions: Five cell lines viability, CellTiter-Glo ATP luminescence, 48-72 h; max response: active compounds read low; further: nearly all actives have a fitted effect of over 60% in size; on max response: on the % scale 0 is the no-effect control and ±100 the full control effect
Summary of the method: (§1)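 Cytotoxicity was measured as CellTiter-Glo ATP luminescence, read after 10 min at room temperature. Compound treatment of the cells lasted 48 or 72 hr at 37 degrees Celsius in a qHTS format.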

HEK293 = assay: as above; conditions: Five cell lines viability, CellTiter-Glo ATP luminescence, 48-72 h; max response: active compounds read low
Summary of the method: as §1

HaCat = assay: as above; conditions: Five cell lines viability, CellTiter-Glo ATP luminescence, 48-72 h; max response: active compounds read low
Summary of the method: as §1

KB-3-1 = assay: as above; conditions: Five cell lines viability, CellTiter-Glo ATP luminescence, 48-72 h; max response: active compounds read low
Summary of the method: as §1

NIH3T3 [1] = assay: as above; conditions: Five cell lines viability, CellTiter-Glo ATP luminescence, 48-72 h; max response: active compounds read low
Summary of the method: as §1

HEK293T [2] = assay: qHTS assay to identify novel small-molecules to repurpose for Merkel cell carcinoma treatment (AID 1296009); conditions: MCC and control cell lines, CellTiter-Glo viability, 72 h; at 44.8 µM (top of the series) unless noted; further: nearly all actives have a fitted effect of over 60% in size
Summary of the method: (§2)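 After compound transfer in DMSO, plates were kept 72 hr at 37 degree celsius. Luminescent ATP signal from CellTiter-Glo served as viability measure, normalized against DMSO and no-cell controls.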

C33A = assay: Primary qHTS to identify gynecologic anti-cancer compounds using libraries of approved drugs and bioactive compounds (AID 1345084); conditions: Gynecologic cancer cell panel viability, ATPlite luminescence, 48 h; series mostly up to 57.5 µM; further: on the % scale 0 is the no-effect control and ±100 the full control effect; nearly all actives have a fitted effect of over 55% in size
Summary of the method: (§3)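 In this quantitative HTS, cell killing is estimated from loss of ATP-dependent luciferase light. Cells see five compound concentrations over a 48 h exposure.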

CAOV3 = assay: as above; conditions: Gynecologic cancer cell panel viability, ATPlite luminescence, 48 h; series mostly up to 57.5 µM
Summary of the method: as §3

CASKI = assay: as above; conditions: Gynecologic cancer cell panel viability, ATPlite luminescence, 48 h; series mostly up to 57.5 µM
Summary of the method: as §3

Es-2 = assay: as above; conditions: Gynecologic cancer cell panel viability, ATPlite luminescence, 48 h; series mostly up to 57.5 µM
Summary of the method: as §3

HeLa = assay: as above; conditions: Gynecologic cancer cell panel viability, ATPlite luminescence, 48 h; series mostly up to 57.5 µM
Summary of the method: as §3

JEG-3 = assay: as above; conditions: Gynecologic cancer cell panel viability, ATPlite luminescence, 48 h; series mostly up to 57.5 µM
Summary of the method: as §3

NIH3T3 [3] = assay: qHTS assay to identify novel small-molecules to repurpose for Merkel cell carcinoma treatment (AID 1296009); conditions: MCC and control cell lines, CellTiter-Glo viability, 72 h; at 44.8 µM (top of the series) unless noted; further: nearly all actives have a fitted effect of over 60% in size
Summary of the method: as §2

Hek293T [4] = assay: Primary qHTS to identify gynecologic anti-cancer compounds using libraries of approved drugs and bioactive compounds (AID 1345084); conditions: Gynecologic cancer cell panel viability, ATPlite luminescence, 48 h, control line for the selectivity index; series mostly up to 57.5 µM; further: on the % scale 0 is the no-effect control and ±100 the full control effect; nearly all actives have a fitted effect of over 55% in size
Summary of the method: as §3

CC(O)C1NC(=O)C2CCCN2C1=O (configuration not stated)
inactive: max response (CRL-7250) 3.11% | outcome (HEK293) | max response (HaCat) -1.16% | outcome (KB-3-1) | max response (NIH3T3 [1]) -1.84% | outcome (HEK293T [2]) inactive [at 92 µM] | Potency (C33A) | Potency (CAOV3) | outcome (CASKI) | Potency (Es-2) | Potency (HeLa) | Potency (JEG-3)

c1ccc2c(Nc3nnc(-c4ccncc4)s3)cccc2c1
inactive: max response (CRL-7250) 3.08% | outcome (HEK293) | max response (HaCat) -11.3% | max response (KB-3-1) 9.81% | max response (NIH3T3 [1]) -0.252% | outcome (HEK293T [2]) | Potency (C33A) | Potency (CAOV3) | outcome (CASKI) | Potency (Es-2) | Potency (HeLa) | Potency (JEG-3)

CC(C)C(O)(CO)CCO[C@@H]1O[C@H](CO[C@H]2OC[C@](O)(CO)[C@H]2O)[C@@H](O)[C@H](O)[C@H]1O (some centres not stated)
inactive: max response (CRL-7250) 2.62% | max response (HEK293) -11.4% | max response (HaCat) -9.77% | max response (KB-3-1) 4.64% | outcome (NIH3T3 [1]) | outcome (NIH3T3 [3]) inactive [at 17.4 µM] | Potency (C33A) | Potency (CAOV3) | outcome (CASKI) | Potency (Es-2) | Potency (HeLa) | Potency (Hek293T [4]) | Potency (JEG-3)

CCCCCOC(=O)Nc1nc(=O)n(C2O[C@H](C)[C@@H](O)[C@H]2O)cc1F (some centres not stated)
inactive: outcome (CRL-7250) | max response (HEK293) -11.1% | max response (HaCat) -6.73% | outcome (KB-3-1) | outcome (NIH3T3 [1]) | outcome (NIH3T3 [3]) | Potency (C33A) | Potency (CAOV3) | outcome (CASKI) | Potency (Es-2) | Potency (HeLa) | Potency (Hek293T [4]) | Potency (JEG-3)

CCN=C1N[C@@H]2[C@@H](O)[C@H](O)[C@@H](CO)O[C@@H]2S1
inactive: max response (CRL-7250) 3.4% | max response (HEK293) -6.92% | max response (HaCat) 2.86% | max response (KB-3-1) 6.7% | outcome (NIH3T3 [1]) | outcome (NIH3T3 [3]) | Potency (C33A) | Potency (CAOV3) | outcome (CASKI) | Potency (Es-2) | Potency (HeLa) | Potency (Hek293T [4]) | Potency (JEG-3)

CC1(C)OC(=O)CC(O)C2(C)C1CC(=O)C1(C)C2C(O)CC2(C)C(c3ccoc3)OC(=O)C3OC321 (configuration not stated)
inactive: max response (CRL-7250) -14.5% | outcome (HEK293) | max response (HaCat) -9.13% | outcome (KB-3-1) | max response (NIH3T3 [1]) -11.7% | outcome (HEK293T [2]) inactive [at 17.4 µM] | Potency (C33A) | outcome (CASKI) | Potency (Es-2) | Potency (HeLa) | Potency (Hek293T [4]) | Potency (JEG-3)

COC(=O)C1C(O)CCC2CN3CCc4c([nH]c5ccccc45)C3CC21 (configuration not stated)
inactive: max response (CRL-7250) 2.68% | outcome (HEK293) | max response (HaCat) -7.68% | max response (KB-3-1) 9.41% | max response (NIH3T3 [1]) -7.25% | outcome (HEK293T [2]) | Potency (C33A) | Potency (CAOV3) | Potency (Es-2) | Potency (HeLa) | Potency (Hek293T [4]) | Potency (JEG-3)

O=C(O[C@@H]1O[C@H](CO)[C@@H](O)[C@H](O)[C@H]1O)c1ccccc1
inactive: outcome (CRL-7250) | outcome (HEK293) | max response (HaCat) 4.66% | outcome (KB-3-1) | max response (NIH3T3 [1]) 4.36% | outcome (HEK293T [2]) | Potency (C33A) | Potency (CAOV3) | outcome (CASKI) | Potency (Es-2) | Potency (HeLa) | Potency (Hek293T [4]) | Potency (JEG-3)

COc1ccc([C@H]2OC[C@H]3[C@@H]2CO[C@@H]3c2ccc(O[C@@H]3O[C@H](CO)C(O)[C@H](O)[C@H]3O)c(OC)c2)cc1OC (some centres not stated)
inactive: max response (CRL-7250) -2.87% | max response (HEK293) 1.89% | max response (HaCat) -9.63% | max response (KB-3-1) -3.78% | outcome (NIH3T3 [1]) | outcome (NIH3T3 [3]) inactive [at 17.4 µM] | Potency (C33A) | Potency (CAOV3) | outcome (CASKI) | Potency (Es-2) | Potency (HeLa) | Potency (Hek293T [4])

COc1cc(C(CO)CO[C@@H]2O[C@H](CO)[C@@H](O)[C@H](O)[C@H]2O)ccc1O (some centres not stated)
inactive: max response (CRL-7250) -15.6% | outcome (HEK293) | max response (HaCat) -35.5% | max response (KB-3-1) 5.97% | max response (NIH3T3 [1]) -7.99% | outcome (HEK293T [2]) | Potency (C33A) | Potency (CAOV3) | Potency (Es-2) | Potency (HeLa) | Potency (Hek293T [4]) | Potency (JEG-3)

COC(=O)[C@H](Cc1ccc([N+](=O)[O-])cc1)NC(=O)c1cccc2ccccc12
inactive: max response (CRL-7250) -4.16% | outcome (HEK293) | max response (HaCat) -4.67% | outcome (KB-3-1) | max response (NIH3T3 [1]) -1.76% | outcome (HEK293T [2]) | Potency (C33A) | outcome (CASKI) | Potency (Es-2) | Potency (HeLa) | Potency (Hek293T [4]) | Potency (JEG-3)

CC(=O)OC1CCC2(C)C(CCC3(C)C2CC=C2C4CC(C)(C)CCC4(C)CCC23C)C1(C)C(=O)O (configuration not stated)
inactive: max response (CRL-7250) -8.32% | outcome (HEK293) | max response (HaCat) -5.03% | max response (KB-3-1) 3% | max response (NIH3T3 [1]) 3.68% | outcome (HEK293T [2]) inactive [at 17.4 µM] | Potency (C33A) | outcome (CASKI) | Potency (Es-2) | Potency (HeLa) | Potency (Hek293T [4]) | Potency (JEG-3)

CC(C)=C1C[C@@]2(C)C(=CC1=O)CC[C@@H](O)[C@@H]2C
inactive: max response (CRL-7250) -13.6% | outcome (HEK293) | max response (HaCat) -1.2% | max response (KB-3-1) 3.47% | max response (NIH3T3 [1]) -19.7% | outcome (HEK293T [2]) | Potency (C33A) | outcome (CASKI) | Potency (Es-2) | Potency (HeLa) | Potency (Hek293T [4]) | Potency (JEG-3)

CN(C)C(=O)C(O)C(Cc1ccccc1)NC(=O)c1cc2cc(Cl)ccc2[nH]1 (configuration not stated)
inactive: outcome (CRL-7250) | outcome (HEK293) | max response (HaCat) -1.1% | max response (KB-3-1) 5.45% | max response (NIH3T3 [1]) -2.44% | outcome (HEK293T [2]) | Potency (C33A) | Potency (CAOV3) | outcome (CASKI) | Potency (Es-2) | Potency (HeLa) | Potency (JEG-3)
